Assay results reported in PubChem BioAssay AID1224860 (National Center for Advancing Translational Sciences (NCATS), 2016).
Inconclusive results are not listed. Values without a mark were called inactive. Activity calls are given as the source filed them. Calls come from the whole dose curve; as a rule, active = well fitted cell-killing curve with a large enough effect; inconclusive = small, poorly fitted or top-dose-only effect; inactive = flat fitted curve, though single readings scatter.

Test: Compound cytotoxicity measured by an ATP content assay as a counter-screen for lead compounds in human iPSC derived neural progenitor cells (hNPCs)
Settings: human iPSC-derived NPC viability, ATP luminescence; series mostly up to 46.1 µM; activity, negative = cytotoxicity: at the top concentration
Summary of the method: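 hNPCs (human iPSC-derived) seeded 16–20 h, then exposed to compound for 6, 24 or 72 h at 37 C. ATP-content luminescence read after 10 min at room temperature; cytotoxicity expressed as percent inhibition of viability.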

| SMILES | Potency | activity, negative = cytotoxicity |
| --- | --- | --- |
| Cc1cccc(C#Cc2ccccc2)n1 | 9.75 µM (active) |  |
| CC(C)c1ccc2oc3nc(N)c(C(=O)O)cc3c(=O)c2c1 | 3.46 µM (active) |  |
| CC1(C)OC2=C(C(=O)c3ccccc3C2=O)[C@H](NCc2ccccc2)[C@H]1O | 3.98 µM (active) |  |
| CCOC1OC(=O)C[C@H]1NC(=O)[C@@H]1CCCN1C(=O)[C@@H](NC(=O)c1ccc(N)c(Cl)c1)C(C)(C)C (some centres undefined) |  | 2.99% |
| O=C(Oc1ccccc1)c1cccc(C(=O)Oc2ccccc2)c1 |  | -3.83% [at 96.3 µM] |
| COc1ccnc2c1CCCCC2S(=O)c1nc2ccccc2[nH]1 (centres undefined) |  | -9.47% |
| NC(=O)c1cccc2[nH]c(-c3ccc([C@H]4CCCN4)cc3F)nc12 | 4.35 µM (active) |  |
| O=C(O)c1ccccc1Nc1cccc(C(F)(F)F)c1 |  | -6.8% |
| COc1cccc(-c2cc(=O)c3ccccc3o2)c1N | 15.5 µM (active) |  |
| Oc1ccc(/C=C/c2cc(O)cc(O)c2)cc1 | 9.75 µM (active) |  |
| N[C@H](CSC(c1ccccc1)(c1ccccc1)c1ccccc1)C(=O)O |  | -15.9% |
| Cc1cc(O)c2ccccc2c1O | 4.89 µM (active) |  |
| CN(C)c1ccc(/C=C2\C(=O)Nc3ccccc32)cc1 | 8.69 µM (active) |  |
| CC(C(=O)O)c1ccc(C(=O)c2ccccc2)s1 (centres undefined) |  | -0.805% |
